High-throughput results as filed in PubChem BioAssay.
MCF10A rerep: A quantitative high throughput screen for small molecules that induce DNA re-replication in MCF 10a normal breast cells. MCF 10A DNA re-replication, Hoechst nuclear intensity, 48 h. Potency, µM (titrated, usually from 46.1 µM), without a hit: at the top dose activity, positive = re-replication, actives largely listed as activators. 350,000 compounds, 2.9% hits. AID 624296, 2012; also: % of control where 0% means no effect; nearly all actives have a fitted effect of over 50% in size
SW480 rereplic: A quantitative high throughput screen for small molecules that induce DNA re-replication in SW480 colon adenocarcinoma cells; SW480 DNA re-replication, Hoechst DNA content imaging, 48 h; Potency, µM (top dose mostly 46.1 µM), inactives show at the highest dose re-replication activation, hits mostly activators; 340,000 compounds, 1.8% hits; AID 624297, 2012; also: % of control where 0% means no effect; nearly all actives have a fitted effect of over 55% in size
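Treated cells incubate 48 hr (37 C, 5% CO2), are stained 40 min with Hoechst, and nuclear fluorescence is enumerated; a rise in nuclei with high DNA signal marks re-replication.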
TSG101-PTAP inh: qHTS Assay for Iinhibitors of HIV-1 Budding by Blocking the Interaction of PTAP/TSG101. Tumor susceptibility gene 101 protein (Homo sapiens), Q99816. Fluorescence polarization, FITC-PTAP peptide / Tsg101 binding. Potency, µM (series often up to 115 µM), for inactives: top-dose activity change, negative = inhibition, hits mostly inhibitors. 340,000 tested, under 10 active; active = well fitted inhibition curve with a large enough effect in the main read-out, with a control signal flat, not every such curve was filed as active; inconclusive = small, poorly fitted or top-dose-only effect, or effect the other way, or a change in a side signal; inactive = no such curve, though single readings can be large or run the other way; also: % of control where 0% means no effect
Target sequence (Q99816 whole entry, looked up): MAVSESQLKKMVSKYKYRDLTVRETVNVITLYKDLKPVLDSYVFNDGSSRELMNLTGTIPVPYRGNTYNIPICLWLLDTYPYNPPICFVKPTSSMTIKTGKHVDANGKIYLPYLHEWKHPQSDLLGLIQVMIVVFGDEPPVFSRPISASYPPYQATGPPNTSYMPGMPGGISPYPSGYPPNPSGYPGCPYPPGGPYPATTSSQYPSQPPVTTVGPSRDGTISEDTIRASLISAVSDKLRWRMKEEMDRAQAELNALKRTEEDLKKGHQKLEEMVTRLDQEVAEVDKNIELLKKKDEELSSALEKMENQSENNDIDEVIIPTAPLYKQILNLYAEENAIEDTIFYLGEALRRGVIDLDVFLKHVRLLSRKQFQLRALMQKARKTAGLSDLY
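Compounds were pin-transferred onto Tsg101 binding domain (10 uM final) in HEPES pH 7.5 buffer, then FITC-PTAP peptide was added at 50 nM final. After 20 min at RT, polarization reported peptide displacement across a qHTS concentration series.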
KB-3-1 tox: qHTS assay for MDR1-selective chemotherapeutics: Primary screen using the parental adenocarcinoma cell KB-3-1 | 400,000 compounds, 1.4% hits | Potency, µM (series often up to 46.1 µM), actives largely listed as cytotoxic | KB-3-1 viability, CellTiter-Glo ATP luminescence, 72 h | AID 1347075, 2019; also: % is scaled to controls: 0 for no effect and ±100 for the full control effect; nearly all actives have a fitted effect of over 60% in size
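Viability of parental KB-3-1 cells, measured by CellTiter-Glo luminescence, followed a 72 h incubation at 37 °C with pinned compounds in phenol-red-free DMEM containing 10% FBS.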
PINK1 expr mod: A Quantitative High throughput Screen to Identify Chemical Modulators of PINK1 Expression; PINK1 immunofluorescence, high-content cytometry, 24 h; Potency, µM (top dose mostly 76.6 µM), for the others: top-dose activation (PINK1 increase), usual class: activators; 410,000 compounds, 0.2% hits; AID 624263, 2012; active = well fitted activation curve with a large enough effect; inconclusive = small, poorly fitted or top-dose-only effect; cell line not stated here; also: % of control where 0% means no effect; nearly all actives have a fitted effect of over 65% in size
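A stable cell line was treated with compounds at 5 concentrations for 24 hours, with CCCP as control. PINK1 levels and mitochondrial localization were measured by immunofluorescence with mitochondrial, cell and nuclear markers after fixation, read by laser-scanning cytometry.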
KB-V1 cytotox: qHTS assay for MDR1-selective chemotherapeutics: Primary screen using the drug-selected MDR subline cells KB-V1; Potency, µM (doses to about 46.1 µM), actives largely listed as cytotoxic; AID 1347076, 2019; 400,000 compounds, 3.4% hits; KB-V1 MDR cells viability, CellTiter-Glo, 72 h; also: % is scaled to controls: 0 for no effect and ±100 for the full control effect; nearly all actives have a fitted effect of over 60% in size
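Cells of the MDR subline KB-V1 are plated, dosed with compound at multiple concentrations, and incubated 72 h at 37 degrees C; CellTiter-Glo is then added and luminescence read after 10 min.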
Active calls of the source: *; i = inactive; ? = inconclusive; . = no result given; ! = not active in a repeat; [ ] = remark or other dose. Only some compounds are listed: those with a hit (about 6.8% of all), similar ones and a draw of the others. Unless noted, calls follow the shape of the dose curve; as a rule, active = well fitted curve in the direction sought with a large enough effect; inconclusive = small, poorly fitted or top-dose-only effect, or another doubt; inactive = no such curve, though single readings can be large; an effect the other way counts as inactive or inconclusive. Potency is read from the fitted curve at half-maximal effect.

SMILES	MCF10A rerep	SW480 rereplic	TSG101-PTAP inh	KB-3-1 tox	PINK1 expr mod	KB-V1 cytotox
O=C(Nc1cccc(Cl)c1Cl)c1ccc2c(c1)N(Cc1cccc(Cl)c1)C(=O)c1ccccc1S2(=O)=O	.	.	.	i	1.9%	i
COC(=O)c1[nH]c2ccc(F)cc2c1NC(=O)CCN1CCN(Cc2ccc3c(c2)OCO3)CC1	2.4%	1.1%	-5.1%	i	-1.9%	?
COc1cc(Cl)c(C)cc1Nc1c2c(nc3ccccc13)CCC2	.	.	.	4.11µM*	1.2%	i
Cc1cccc(NCc2nnc(-c3ccccc3)o2)c1C	-1.7%	-8.6%	-6.0%	i	4.9%	18.4µM*
O=C1c2ccccc2C(=O)c2c1cccc2N1CCCC1	-0.7%	-19.5%	-12.3%	i	1.9%	14.6µM*
CS/C(=N\S(=O)(=O)c1ccc(F)cc1)c1ccccc1	.	.	.	i	-0.8%	?
CCn1c(SCC(=O)NCc2ccccc2)nc2nc3c(cc2c1=O)CCCC3	10.4%	-0.1%	-1.4%	i	0.7%	i
CC1CCCC(NC(=S)Nc2ccc(SC(F)F)cc2)C1C (stereo not drawn)	?	?	-0.2%	18.4µM*	?	23.1µM*
Cc1onc(-c2c(F)cccc2Cl)c1C(=O)OCC(=O)NC(c1ccccc1)c1ccccc1	-0.3%	13.0%	-8.7%	i	8.2%[38.3 µM]	6.51µM*
Cc1cc(C)cc(N(C(=O)Cn2nnc(-c3ccccc3)n2)C(C(=O)NC2CCCCC2)c2ccccn2)c1 (stereo not drawn)	-5.3%	-3.7%	0.3%	i	8.5%	?
c1ccc(-n2cnc3cc(NCc4ccccn4)ccc32)cc1	5.8µM*	20.6µM*	-0.6%	i	.	i
COc1cc(/C=N/Nc2nc(N3CCCC3)nc(N3CCCC3)n2)ccc1O	?	-3.2%	-4.0%	i	8.1%[38.3 µM]	i
COc1ccc(NS(=O)(=O)c2ccc(N3CCCCC3)c(N)c2)cc1	9.4%	-3.6%	-10.1%	20.6µM*	11.8%	?
Cc1cc(C)cc(NC(=O)C2CCCN(c3cnccn3)C2)c1 (stereo not drawn)	.	.	.	.	-0.8%	.
Cc1cccc(OCC(=O)N/N=C/C=C/c2ccco2)c1	?	-5.5%	-0.1%	i	2.3%	i
CCC1=NN(C(=O)c2ccc(C)cc2)C(O)(c2ccc(Br)cc2)C1 (stereo not drawn)	18.1%	-2.6%	-0.2%	i	-0.2%	20.6µM*
c1ccc(-c2ncnc3nc4n(c23)CCC4)cc1	0.2%	-9.3%	1.3%	i	7.94µM*	i
COc1ccc(CN2CCN(C(=O)c3ccccc3C(=O)c3ccccc3)CC2)cc1OC	-5.7%	-3.7%	-4.1%	i	0.1%	16.4µM*
Cc1ccccc1N(CC(=O)Nc1ccccc1C(=O)NCc1ccco1)S(=O)(=O)c1ccccc1	?	?	-4.8%	23.1µM*	0.8%	i
COc1ccc(CNCc2ccccc2)cc1COc1ccc(NC(C)=O)cc1	.	.	.	.	-0.4%	.
O=[N+]([O-])c1cccnc1N1CCC(c2cc(-c3ccc(Cl)cc3Cl)n[nH]2)CC1	?	?	0.6%	i	23.6%	i
COc1cc(/C=C2/CCc3ccccc3C2=O)cc(OC)c1OC	18.4µM*	?	-1.6%	?	-4.3%	11.6µM*
O=C(Nc1ccccc1N1CCCC1)c1cccc(-c2cc3ccccc3oc2=O)c1	19.6%	?	-0.7%	i	8.0%	3.66µM*
CC(=O)Oc1c(Cl)cc(N(C(C)=O)S(=O)(=O)c2ccccc2)c2ccccc12	?	6.51µM*	-1.6%	?	2.2%	?
O=C(c1ccc2nc(-c3ccco3)c(-c3ccco3)nc2c1)N1CCN(c2ccccc2)CC1	16.4µM*	?	-14.6%	i	15.4%[38.3 µM]	23.1µM*
SMILES	MCF10A rerep	SW480 rereplic	TSG101-PTAP inh	KB-3-1 tox	PINK1 expr mod	KB-V1 cytotox
O=C(CCNS(=O)(=O)c1ccccc1)N1CCCCCCC1	-9.4%	-27.5%	-1.7%	i	-1.5%	i
C=C(C(=O)c1ccccc1)C(C)CC(=O)c1ccccc1 (stereo not drawn)	?	20.6µM*	-0.2%	i	2.4%	i
O=[N+]([O-])c1ccc(-c2ccc(/C=N/Nc3nc(N4CCCCC4)nc(N4CCCCC4)n3)o2)cc1	23.2%	5.6%	10.4%	i	?	i
CCn1c2ccccc2c2cc(/C=N/NC(=O)c3ccccc3C)ccc21	4.61µM*	13µM*	-0.8%	20.6µM*	6.6%	5.17µM*
CCOC(=O)CSc1nc2ccc(NC(=O)c3ccccc3F)cc2s1	.	.	.	i	3.7%	i
c1cc2[nH]snc2c2nc(C3CC3)nc12	20.6µM*	19.7%	-5.5%	?	-3.0%[38.3 µM]	?
O=C(/C=C/c1cccs1)Nc1nc(-c2ccccc2)cs1	94.8%	14.2%	3.7%	?	-1.8%[38.3 µM]	14.6µM*
O=[N+]([O-])c1ccc2nc(NCCCO)nc(-c3ccccc3)c2c1	14.6µM*	24.0%	-1.0%	i	1.6%	?
CC(C)OCCCNC(=O)c1cc2c(-c3ccc(Cl)cc3)nn(C)c2s1	.	.	.	.	0.4%	.
CC1(C(=O)NCc2ccccc2Br)CCN1Cc1ccc(-c2ccccc2)o1 (stereo not drawn)	.	.	.	5.17µM*	1.0%	20.6µM*
CC(C)(C)NC(=O)NC(=O)CSc1cccc(C(F)(F)F)c1	5.9%[9.22 µM]	-52.9%	-1.6%	i	7.8%	i
Cc1ccc(C(=O)NCCc2nnc3n2CCN(C(=O)c2ccnc(Cl)c2)CC3)cc1	.	.	.	.	-0.6%	.
COc1ccc(-n2cc(C(=O)NC(C)c3ccccc3)c3ccccc3c2=O)cc1 (stereo not drawn)	.	.	.	.	2.4%	.
CCOC(=O)c1ccc(NC(=O)CC(C)n2nc(C)cc2C)cc1 (stereo not drawn)	.	.	.	i	-1.8%	i
Cc1cc(C(=O)N2CCCC(C(=O)c3cccc(C(F)(F)F)c3)C2)n[nH]1 (stereo not drawn)	-1.4%	17.2%	-10.3%	i	-1.7%	i
C/C(=N\Nc1ccc([N+](=O)[O-])cc1)c1cc2ccccc2o1	2.91µM*	23.9%	-3.9%	i	?	i
